Experimental findings from PubChem BioAssay (NCI) are described below.

The panel holds about 83,000 compounds, 20% with a hit somewhere; the sample as a whole holds those more often.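 Assay: single dose, 48 h. Readout: percent growth (0 = no net growth; negative = cell death). Active: <10.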 Active and inactive are the calls of the source.

In the test the test system is HL-60(TB) leukemia. Kind of test: NCI-60 one-dose screen, 48 h (100 = growth as untreated, 0 = no growth, -100 = all killed). Particulars: 10 µM unless noted.
In the case of `Cc1nc2sc(C(=O)Nc3cccc4ccccc34)c(N)c2cc1C(O)c1ccccc1` (stereo not drawn), the growth is -55.1% (active).
The result for `C=C(C)[C@@H]1CC[C@]2(C(=O)NC(C)=O)CC[C@]3(C)[C@H](CC[C@@H]4[C@@]5(C)CCCNC(C)(C)[C@@H]5CC[C@]43C)[C@@H]12` reads -51.2% (active); that for `CSc1nc2c(c(=O)[nH]1)C(c1ccc(Cl)cc1)C1=C(N2)/C(=C/c2ccc(Cl)cc2)CNC1` (stereo not drawn), 55.4% (inactive).
